Experimental data: the supplement of paper PMC6555819

Experiments:
Assay in all cases: PBM binding z-score (relative to random genomic background probes); higher = stronger binding; sequences stand for … in GC…GCGATTGACAGCGTAGAATGAAGG
[1] = test system: FXR:RXRa (NR concentration 270 nM, RXRa partner concentration 90 nM)
Outline: (§1)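 Scanned fluorescence from custom Agilent 4×180K protein-binding microarrays was regression-normalized. Binding z-scores use random background probes as reference. Ligand-free nuclear receptor dimers were incubated on the arrays for 1 h and detected with antibodies against each partner (one per run).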

[2] = test system: LXRa:RXRa (NR concentration 270 nM, RXRa partner concentration 90 nM)
Outline: as §1

[3] = test system: LXRa homodimer (NR concentration 270 nM)
Outline: as §1

[4] = test system: LXRb:RXRa (NR concentration 270 nM, RXRa partner concentration 90 nM)
Outline: as §1

[5] = test system: LXRb homodimer (NR concentration 270 nM)
Outline: as §1

[6] = test system: PPARa:RXRa (NR concentration 270 nM, RXRa partner concentration 90 nM)
Outline: as §1

[7] = test system: PPARg:RXRa (NR concentration 180 nM, RXRa partner concentration 90 nM)
Outline: as §1

[8] = test system: PPARg:RXRa 270nM:90nM, anti-RXR (NR concentration 270 nM, RXRa partner concentration 90 nM)
Outline: as §1

[9] = test system: PPARg:RXRa 30nM:10nM, anti-RXR (NR concentration 30 nM, RXRa partner concentration 10 nM)
Outline: as §1

[10] = test system: PPARg:RXRa 90nM:30nM, anti-RXR (NR concentration 90 nM, RXRa partner concentration 30 nM)
Outline: as §1

[11] = test system: PPARg:RXRa DBDmut IVT, anti-RXR (DBD mutation: RXRa K156A/R161A, NR concentration 270 nM, RXRa partner concentration 90 nM)
Outline: as §1

[12] = test system: PPARg:RXRa IVT, anti-PPARg (NR concentration 270 nM, RXRa partner concentration 90 nM)
Outline: as §1

[13] = test system: PPARg DBDmut:RXRa IVT, anti-PPARg (DBD mutation: PPARg1 K132A/R137A, NR concentration 270 nM, RXRa partner concentration 90 nM)
Outline: as §1

[14] = test system: PPARg DBDmut IVT, anti-PPARg (DBD mutation: PPARg1 K132A/R137A, NR concentration 270 nM)
Outline: as §1

[15] = test system: PPARg homodimer (NR concentration 180 nM)
Outline: as §1

[16] = test system: PXR:RXRa (NR concentration 270 nM, RXRa partner concentration 90 nM)
Outline: as §1

[17] = test system: PXR homodimer (NR concentration 270 nM)
Outline: as §1

[18] = test system: RARa:RXR (NR concentration 270 nM, RXRa partner concentration 90 nM)
Outline: as §1

[19] = test system: RARa homodimer (NR concentration 270 nM)
Outline: as §1

[20] = test system: RARb:RXRa (NR concentration 270 nM, RXRa partner concentration 90 nM)
Outline: as §1

Sequence | PBM binding z-score [1] | PBM binding z-score [2] | PBM binding z-score [3] | PBM binding z-score [4] | PBM binding z-score [5] | PBM binding z-score [6] | PBM binding z-score [7] | PBM binding z-score [8] | PBM binding z-score [9] | PBM binding z-score [10] | PBM binding z-score [11] | PBM binding z-score [12] | PBM binding z-score [13] | PBM binding z-score [14] | PBM binding z-score [15] | PBM binding z-score [16] | PBM binding z-score [17] | PBM binding z-score [18] | PBM binding z-score [19] | PBM binding z-score [20]
CCTATTAGTTGATCATAAGGGCAACCGAAGCTCG | 0.383 | 0.258 | 0.608 | 0.291 | 0.94 | 0.433 | 0.394 | 0.295 | 0.0236 | 0.185 | 0.357 | 0.623 | 0.203 | 0.605 | 1.64 | 0.491 | 0.836 | 0.442 | 1.25 | 1.23
ACTATTAGTTGAGACTAGGGCAACCGATAGGTTG | -0.2 | -0.21 | -0.416 | -0.304 | 0.0178 | 0.296 | 0.679 | 0.33 | 0.227 | -0.101 | 1.02 | 2.46 | 0.767 | 0.914 | -0.0941 | -0.323 | -0.0618 | -0.0584 | 0.518 | 0.583
TCAGTCAGGTGAAGGTAACTCAGGTACGCAGTCG | 1.03 | 1.75 | -0.167 | 0.908 | 0.224 | 1.1 | 0.838 | 2.17 | 3.25 | 2.69 | 2.31 | 1.88 | 0.527 | -0.686 | 0.571 | 0.5 | 0.129 | 0.701 | 0.00869 | 1.52
GCGACTGGGGCATCAGCAGGTTCCCATAACTTAA | -0.761 | -0.491 | -0.648 | 0.0504 | -1.52 | 0.27 | 0.29 | 0.35 | -0.948 | -0.176 | 3.91 | 2.88 | -0.996 | -0.982 | -0.276 | -0.549 | -0.571 | -0.272 | -0.565 | 0.421
GGAACGAGGGCACGTTGATAGCAGAGTTTGATGG | 0.419 | 0.105 | -0.441 | 0.08 | -0.424 | 1.67 | 1.7 | 1.56 | 0.331 | 1.19 | 4.33 | 3.73 | 0.361 | -0.223 | -0.0757 | 0.508 | -0.125 | 0.282 | -0.225 | 2.37
CGAACGAGGACATGAGTTGATAGCAAATGCCGAT | 0.0885 | -0.189 | -0.104 | -0.698 | -0.657 | -0.417 | 0.982 | 0.127 | 0.435 | 0.242 | 0.314 | 0.0195 | 0.334 | -0.107 | 0.0836 | -0.249 | 0.0683 | -0.232 | 0.565 | 0.496
TCGAGCAGGTTACCAATGGGGCATTCAGCTTTCT | 0.00101 | 1.37 | -0.694 | 0.999 | -1 | 0.887 | -0.242 | 0.245 | 0.211 | 0.322 | 0.467 | 0.239 | -1.51 | -1.13 | -0.591 | 0.0251 | -0.765 | 0.475 | -1.05 | 1.07
ACTAGCAGGCCAAGGGTCTCTCAAGATTAGTCCG | -1.54 | -0.539 | -0.698 | -0.703 | -1.05 | 0.948 | 2.49 | 4.52 | 2.15 | 4.55 | 0.281 | 1.01 | -1.04 | -0.76 | -0.604 | -0.568 | -0.576 | -0.307 | -1.21 | 0.516
AGAATGAGGTTCCCAAAGATCAGGGAAACGCTTG | -0.395 | -0.315 | -0.36 | -0.576 | -0.694 | 0.11 | 0.423 | 0.0468 | 0.142 | 0.0809 | 0.186 | 0.311 | 1.11 | 0.173 | 0.224 | -0.152 | -0.346 | 0.182 | -0.181 | -0.0949
CCTCGGAGGACAACAGGAGGTCAGAGCAGCCAGA | 1.3 | 1.9 | 1.9 | 1.4 | -0.432 | 2.01 | 0.586 | 0.217 | -0.349 | -0.371 | -0.204 | 0.388 | -0.931 | -1.16 | 1.41 | 2.05 | 0.438 | 2.23 | 0.698 | 2.87
CCTACTGGGCGAAAGGTCATTGATTCCAATGCTC | 4.47 | 4.72 | 3.02 | 4.35 | 0.417 | 5.92 | 11 | 9.6 | 9.1 | 11.6 | 3.27 | 5.79 | -0.635 | -0.595 | 2.89 | 4.98 | 2.08 | 5.57 | 0.869 | 4.28
TAGCCTAGGTCATTGGGCCAGAATAGTACGCATC | 4.53 | 3.53 | 0.524 | 2.31 | 0.302 | 4.07 | 3.79 | 3.88 | 1.11 | 2.46 | 2.63 | 3.68 | -0.385 | -0.0458 | 1.41 | 1.51 | -0.537 | 2.26 | 0.079 | 3.53
CGTCAAAGTTCGAGGTAACGTAACAGAAAGCAGC | 1.32 | 1.25 | 0.0429 | 0.91 | -0.403 | 1.74 | 1.36 | 1.98 | 0.481 | 1.36 | 0.256 | 0.878 | -1.11 | 0.105 | 1.18 | 1.28 | 0.589 | 1.39 | 0.233 | 2.73
